# mIDH1 inhibitor – human IDH1 R132H inhibition; O75874; actives 0.093% (n = 390,000); IDH1-R132H enzyme, NADPH consumption, diaphorase/resazurin fluorescence; AID 602179; Potency, µM (highest dose often 76.6 µM), without a hit: at the highest dose activity change, negative = inhibition, actives largely listed as inhibitors; also: potency is read from the fitted curve at half-maximal effect; % is scaled to controls: 0 for no effect and ±100 for the full control effect; nearly all actives have a fitted effect of over 65% in size
# Target sequence (O75874 whole entry R132H, stated change not applied): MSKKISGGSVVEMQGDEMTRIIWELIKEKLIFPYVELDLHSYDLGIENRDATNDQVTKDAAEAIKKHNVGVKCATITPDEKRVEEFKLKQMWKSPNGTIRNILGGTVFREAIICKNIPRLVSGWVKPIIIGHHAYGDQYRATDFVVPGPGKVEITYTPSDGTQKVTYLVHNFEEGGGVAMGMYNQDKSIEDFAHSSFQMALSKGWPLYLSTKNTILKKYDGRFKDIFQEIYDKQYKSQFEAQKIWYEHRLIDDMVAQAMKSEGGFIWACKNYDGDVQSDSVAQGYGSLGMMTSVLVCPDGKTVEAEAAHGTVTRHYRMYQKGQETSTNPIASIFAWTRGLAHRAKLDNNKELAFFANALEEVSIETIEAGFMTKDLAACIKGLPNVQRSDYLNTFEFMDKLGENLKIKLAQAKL
#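 IDH1-R132H (0.5 ug/mL) preincubated 30 min with compound, then NADPH (0.016 mM) and alpha-KG (2 mM) added; 80 min at RT, pH 7.5. Remaining NADPH coupled via diaphorase/resazurin to fluorescence (540/590 nm); concentration-response curves normalized to no-enzyme control.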
# Nrf2 inh – blocks Nrf2 signaling; actives 2.1% (n = 360,000); A549 ARE-Fluc reporter, luciferase luminescence, 18-24 h; Potency, µM (doses to about 46 µM), without a hit: top-dose activity change, negative = inhibition, usual class: inhibitors; also: potency is read from the fitted curve at half-maximal effect; % is scaled to controls: 0 for no effect and ±100 for the full control effect; nearly all actives have a fitted effect of over 60% in size
#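 Nrf2 function is reported as luminescence of an ARE-controlled luciferase in A549 cells. Compounds were tested at several concentrations, and a CellTiter-Fluor read on the same wells flagged cytotoxicity.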
# A549 viability – A549 cytotoxicity, counter-screen for Nrf2 inhibitors. A549 ARE-Fluc cells, CellTiter-Fluor viability, 18-24 h. Potency, µM (top dose mostly 46 µM), for the others: at the top dose activity change, negative = cytotoxicity, actives largely listed as inhibitors. actives 0.16% (n = 390,000). AID 504648; also: potency is read from the fitted curve at half-maximal effect; % is scaled to controls: 0 for no effect and ±100 for the full control effect
#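 A549 ARE_Fluc cells in 5% FBS OPTI-MEM were exposed to compounds in concentration-response for 18-24 h at 37 deg C. Viability was read by CellTiter-Fluor fluorescence (Ex 405/Em 525) after 30 min, before the luciferase read.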
# Giardia killer – Giardia lamblia killing | AID 540267 | activity change, % at 7.66 µM, hits read low | actives 0.15% (n = 340,000) | Giardia lamblia trophozoite viability; in the data active = activity change below about -80%; inconclusive = between about -30% and that limit;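 also: parasites exposed to compound for two days anaerobically before the ATP read; % is scaled to controls: 0 for no effect and ±100 for the full control effect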
#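 Giardia lamblia trophozoites (100 cells/well) were incubated with compounds for 48 h at 37 deg C under anaerobic conditions. Viability was read as ATP content by one-step luminescence after 15-30 min at room temperature.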
# Nrf2 activator – activators of Nrf2 (ARE) signaling; AREc32 ARE-luciferase reporter (MCF7-derived line), luminescence, 24 h; Potency, µM (top dose mostly 46.1 µM), inactives show at the top dose activation, usual class: activators; actives 0.31% (n = 410,000); AID 624171; also: potency is read from the fitted curve at half-maximal effect; % of control where 0% means no effect; nearly all actives have a fitted effect of over 65% in size
#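 Steps: seed AREc32_Fluc cells (1000/well, 5% FBS OPTI-MEM); incubate overnight at 37 deg C; add 23 nL compound; incubate 24 hr; add Steady-Glo; hold 30 min RT; read luminescence.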
# Apoferritin bind – candidate novel general anesthetic via apoferritin binding; apoferritin/1-aminoanthracene competitive binding, fluorescence; Potency, µM (top dose mostly 77.5 µM), for inactives: top-dose activity change, negative = displacement, actives largely listed as inhibitors; actives 0.074% (n = 350,000); AID 485281; also: potency is read from the fitted curve at half-maximal effect; % is scaled to controls: 0 for no effect and ±100 for the full control effect; nearly all actives have a fitted effect of over 20% in size
#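 Apoferritin-based anesthetic binding model; compound displacement of fluorescent 1-AMA measured as endpoint fluorescence after 10 minutes at room temperature, scaled to free-ligand and complex controls.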
# An asterisk follows results filed as active; ? = inconclusive; . = no result shown; [ ] = remark or other dose. Compounds with a hit are over-represented: about 2.3% of the library has one in this group of screens. Unless noted, calls follow the shape of the dose curve; as a rule, active = well fitted curve in the direction sought with a large enough effect; inconclusive = small, poorly fitted or top-dose-only effect, or another doubt; inactive = no such curve, though single readings can be large; an effect the other way counts as inactive or inconclusive.
SMILES,mIDH1 inhibitor,Nrf2 inh,A549 viability,Giardia killer,Nrf2 activator,Apoferritin bind
CCOCCCNC(=O)c1[nH]c2cc(OC)ccc2c1Sc1ccccc1,-12%,26µM*,-24%,.,0%,-11%
COc1cc(NC(=O)Cn2nc(C(F)(F)F)c3c2CCCC3)c(OC)cc1Cl,-7%,-1%,-2%,.,4%,0%
COc1ccccc1NS(=O)(=O)c1ccc(C(=O)N2CCCCCC2)cc1,-1%,10µM*,-10%,-11,2%,.
CCOc1ccc2nc(C)cc(Nc3ccccc3OCC)c2c1,0%,-6%,-13%,.,8%,2%
COCCCNC(=O)c1ccc(-n2c(-c3ccccc3)cc3c2CCCCC3)cc1,-13%,?,-14%,3,?,-5%
C=CCn1c(C)cc(C(=O)CN2C(=O)c3ccccc3S2(=O)=O)c1C,3%,0.65µM*,5%,-14,-3%,.
CCCCN(CC)CCCNC(=O)Nc1sc2nc3n(c(=O)c2c1C)CCC(C)CC3 (stereo unspecified),14%,21%,-2%,.,21%,25%
COc1ccc(C2c3c(n(C)c4ccccc34)C(=O)N2CC(=O)Nc2ccccc2F)cc1 (stereo unspecified),16%,-9%,-14%,.,7%,-5%
COc1cc(F)ccc1-c1cc(C(=O)NCc2cc(C(F)(F)F)cc(C(F)(F)F)c2)[nH]n1,.,.,.,.,0%,.
CCS(=O)(=O)c1cccc(C(=O)N2CCN(c3nc4c(C)ccc(Cl)c4s3)CC2)c1,-15%,12µM*,-18%,32,-1%,8%
CCN(CC(=O)Nc1ccccc1C(F)(F)F)C(=O)c1ccc2[nH]c3c(c2c1)CC(C)CC3 (stereo unspecified),20%,26µM*,?,-11,2%,.
Cn1ccsc1=NC(=O)c1ccc([N+](=O)[O-])o1,2%,-10%,-17%,-93*,?,-7%
COc1ccc(OC)c(CCNC(=O)C(=O)Nc2ccc3nc4n(c(=O)c3c2)CCCCC4)c1,-10%,21µM*,-3%,-10,-1%,-21%
Cc1ccc(NS(=O)(=O)c2ccc3c(c2)CCC(=O)N3)cc1F,.,-13%,1%,.,.,.
O=C(NC(c1ccccc1)c1ccsc1)C1CCN(Cc2ccc(Oc3ccccc3)cc2)CC1 (stereo unspecified),.,.,.,.,-1%,.
O=[N+]([O-])/C(C(Cl)=C(Cl)Cl)=C(\Sc1ccccc1)N1CCCCC1,-9%,?,13%,8,11µM*,-10%
CN1CCN(c2nc3c(=O)[nH]c(N)nc3n2C2OC(CO)C(O)C2O)CC1 (stereo unspecified),.,?,1%,13,.,.
COc1ccc(C(=O)Nc2ccc(N3CCCCCC3)cc2)cc1S(=O)(=O)N1CCOCC1,1%,13µM*,-17%,1,-1%,.
O=S(=O)(c1ccc(NC(=S)N/N=C/c2ccc(N3CCOCC3)cc2)cc1)N1CCOCC1,0%,-17%,4%,-13,-1%,166%
CC1CCCC(C)N1C(=O)Cc1ccccc1 (stereo unspecified),2%,-11%,10%,4,0%,13µM*
CC(=O)N1c2ccc(S(=O)(=O)NCCC(=O)Nc3ccc(OC(F)(F)F)cc3)cc2CC1C (stereo unspecified),-1%,18µM*,-7%,48,2%,-17%
COc1ccc(NS(=O)(=O)c2ccc3c(c2)Cc2ccccc2-3)cn1,11%,16µM*,-20%,-6,0%,?
Cc1onc(-c2c(Cl)cccc2Cl)c1C(=O)N/N=C(\N)COc1ccc(Cl)cc1,5%,8.2µM*,-28%,-7,-1%,-18%
O=C(Cn1c(C(F)(F)F)nc2ccccc21)c1ccccc1,0%,21µM*,-7%,-9,0%,-15%
O=C(COC(=O)c1ccc(S(=O)(=O)NCc2ccco2)cc1)NC1CCCCCC1,2%,14%,-6%,2,0%,35µM*
COc1ccccc1-c1c(C)nn2c(N3CCOCC3)cc(C)nc12,-2%,?,-1%,1,-1%,3%
O=C(NC12CC3CC(CC(C3)C1)C2)c1ccc([N+](=O)[O-])o1,5%,27%,6%,-93*,?,?
